# Shown are actives, neighbours in structure and some others; about 12% of the full set was active somewhere.
# G9a block: qHTS Assay for Inhibitors of Histone Lysine Methyltransferase G9a; Histone-lysine N-methyltransferase EHMT2 (Homo sapiens), Q96KQ7; G9a H3K9 monomethylation, AlphaScreen, 2 h; Potency, µM (top dose mostly 102 µM), for inactives: at the top dose activity, negative = inhibition, most hits filed as inhibitors; actives 8.8% (n = 350,000); AID 504332, 2011; also: % is scaled to controls: 0 for no effect and ±100 for the full control effect; nearly all actives have a fitted effect of over 75% in size
#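 Readings reflect AlphaScreen signal from monomethyl-H3K9 antibody detection. HMT at 20 nM; substrate b-H3K9 500 nM; cofactor SAM 20 uM; 2 h RT reaction; compounds tested as titrations in qHTS with 15 min preincubation.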
# JMJD2A Tudor: qHTS Assay for Inhibitors of JMJD2A-Tudor Domain | Lysine-specific demethylase 4A (Homo sapiens), O75164 | AlphaScreen JMJD2A-Tudor / H3K4me3 peptide binding | Potency, µM (series often up to 114 µM), for the others: at the top dose activity change, negative = inhibition, hits mostly inhibitors | actives 4.4% (n = 390,000) | AID 504339, 2011; also: % is scaled to controls: 0 for no effect and ±100 for the full control effect; nearly all actives have a fitted effect of over 50% in size
# Sfp PPTase inh: qHTS Assay for Inhibitors of Bacillus subtilis Sfp phosphopantetheinyl transferase (PPTase). 4'-phosphopantetheinyl transferase ffp (Bacillus subtilis), Q9F4F7. Biochemical Sfp PPTase activity, qHTS. Potency, µM, for the others: largest response in the series, negative = inhibition, most hits filed as inhibitors. actives 3.5% (n = 310,000). AID 1490, 2009;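 also: the enzyme is Sfp with the accession as filed and its product quenches rhodamine fluorescence; 0% = enzyme reaction without inhibitor and -100% = no enzyme wells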
#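 With Hepes-Na pH 7.6 buffer containing 10 mM MgCl2, Sfp (15 nM) modified BHQ-2-YbbR (12.5 uM) using rhodamine-CoA (5 uM). Two reads 30 minutes apart at 525/598 nm yielded each well's rate.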
# BAZ2B block: qHTS Assay for Inhibitors of BAZ2B | Bromodomain adjacent to zinc finger domain protein 2B (Homo sapiens), Q9UIF8 | AlphaScreen BAZ2B-H3K14Ac peptide displacement | Potency, µM (doses to about 114 µM), inactives show top-dose activity change, negative = inhibition, actives largely listed as inhibitors | actives 4.4% (n = 360,000); also: % is scaled to controls: 0 for no effect and ±100 for the full control effect; nearly all actives have a fitted effect of over 60% in size
#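 In this displacement format the biotinylated H3(5-23) peptide acetylated at Lys14 serves as ligand at 50 nM, with BAZ2B at 50 nM in PBS pH 7.4 containing 0.01% Tween-20. Donor and acceptor beads are 10 ug/mL final.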
# HP1b binding inh: HTS for Inhibitors of HP1-beta Chromodomain Interactions with Methylated Histone Tails | AlphaScreen HP1-beta / biotin-H3K9me3 peptide binding | Potency, µM (top dose mostly 114 µM), for the others: top-dose activity change, negative = inhibition, actives largely listed as inhibitors | Chromobox protein homolog 1 (Homo sapiens), P83916 | actives 0.56% (n = 390,000); also: nearly all actives have a fitted effect of over 70% in size
#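 Compound inhibition of the preformed complex between 50 nM HP1-beta and 50 nM biotinylated H3K9me3 peptide was read by AlphaScreen. Buffer was PBS pH 7.4 with 0.01% Tween-20. Incubations ran 30 min at room temperature, with 10 ug/mL donor/acceptor beads.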
# L3MBTL1 block: qHTS Assay for the Inhibitors of L3MBTL1; Lethal(3)malignant brain tumor-like protein 1 (Homo sapiens), Q9Y468; AlphaScreen L3MBTL1–H3K9me1 peptide binding; Potency, µM (doses to about 57.1 µM), for inactives: top-dose activity, negative = inhibition, actives largely listed as inhibitors; actives 0.66% (n = 230,000); AID 485360, 2010; also: % is scaled to controls: 0 for no effect and ±100 for the full control effect; nearly all actives have a fitted effect of over 60% in size
#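 L3MBTL1 50 nM + b-AHA-H3(1-15)K9me1 75 nM, 30 min RT; compound added, 30 min RT; streptavidin donor/Ni-chelate acceptor beads 10 ug/mL each final, 30 min RT dark; AlphaScreen read.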
# * hit, by the source's call; u = inconclusive; x = no result shown; [ ] = another dose, or the depositor's remark. Calls follow the shape of the dose curve; as a rule, active = well fitted curve in the direction sought with a large enough effect; inconclusive = small, poorly fitted or top-dose-only effect, or another doubt; inactive = no such curve, though single readings can be large; an effect the other way counts as inactive or inconclusive. Potency is read from the fitted curve at half-maximal effect.
SMILES,G9a block,JMJD2A Tudor,Sfp PPTase inh,BAZ2B block,HP1b binding inh,L3MBTL1 block
COc1ccc(CN(CC(O)COCc2ccccc2)S(=O)(=O)c2ccccc2Br)cc1 (stereo unspecified),x,-3%,x,x,30%,-3%
O=C(CCCOc1ccccc1)NCCc1ccccc1,4%,-6%,16%,3%,35%,12%
COc1cc(/C=C2\NC(=S)N(C)C2=O)ccc1OCc1cccc(F)c1,9%,-16%,-3%,4%,46%,x
O=C(NCC(c1ccco1)N1CCCC1)c1cccc(S(=O)(=O)Nc2ccc(F)cc2)c1 (stereo unspecified),30%[12.7 µM],-3%,x,12%,33%,-1%
O=C(OCC(=O)N1CCN(C(=O)COC(=O)c2ccccc2NCCO)CC1)c1ccccc1NCCO,x,-2%,x,x,41%,x
COc1cc(NS(=O)(=O)c2ccc3c(c2)CC(=O)N3)cc(OC)c1OC,0.35µM*,-23%,x,x,14%,x
CCN(CC)c1ccc(NC(=O)CN2CCN(CC(=O)Nc3ccccc3OC)CC2)cc1,45µM*,56µM*,13%,u,u,x
CSCc1cc(N2CCCC2)nc(-c2ccccc2)n1,-23%,-12%,4%,-10%,48%,-1%
Cc1ccc(CNC(=O)CN2N=C(c3ccccc3)CCC2=O)cc1,5%[59 µM],-8%,x,1%,22%,x
NC(=O)c1c(NC(=O)CCCC(=O)O)sc2c1CCCCCC2,50µM*,-31%[57.1 µM],79µM*,2%,u,-16%
CCn1c(SCC(=O)Nc2cccc(NC(C)=O)c2)nnc1-c1ccco1,11%,-12%,0%,5%,15%,x
COc1ccccc1/C=C\C=N\n1c(-c2ccc(Cl)cc2Cl)n[nH]c1=S,6.3µM*,u,-2%,u,u,-5%
CS(=O)(=O)N(CC(=O)NCCSCc1ccccc1)c1cc(C(F)(F)F)ccc1Cl,2%[59 µM],-19%,x,-1%,52%,x
O=C(NC1CCCCC1)c1ccc(-c2cccc([N+](=O)[O-])c2)o1,-6%,-12%,-7%,-8%,28%,x
Cc1ccc(NC(=S)Nc2cccc3cnccc23)c(C)c1,50µM*,-14%,50µM*,-22%,-10%,1%
CC(=O)N1CCN(C(=O)c2ccc(OC3CCN(Cc4ccccn4)CC3)cc2)CC1,71µM*,-4%,9%,-29%,22%[57 µM],x
OCC[C@H]1C[C@H](O)[C@@H](O)[C@]2(Cc3ccccc3O2)O1,-1%[12.7 µM],-4%,x,11%,44%,-2%
CCOc1ccc2nc(SCC)[nH]c2c1,-23%[59 µM],-18%[57.1 µM],-19%,89µM*,72%,1%
COC(=O)/C=C/c1cccc(N(Cc2ccc(-c3ccc(N(C)C)cc3)cc2)C(=O)C2CCCCC2)c1,x,x,-11%,x,x,x
CCn1ncc(/C=C2/SC(=S)NC2=O)c1C,50µM*,-8%,-11%,-33%,21%,-2%
Nc1ccccc1Sc1ccccc1[N+](=O)[O-],-47%[59 µM],u,-2%,u,-23%,-3%
CN(C)N=Nc1ccc(-c2cn(Cc3ccccc3)cn2)cc1,x,u,-3%,45µM*,-18%,-1%
CCn1c(=S)sc2c(=O)n(-c3ccccc3)c(SC)nc21,45µM*,-23%,u,-7%,-11%,-13%
CCc1nc2ccc(C(=O)NCc3cc(OC)ccc3OC)cc2nc1CC,2%[59 µM],-11%,x,3%,43%,x
CC(C)(C)Sc1ccc2nc3c(n2c1)CCCC3,50µM*,-30%,-12%,u,4%,-6%
